Reference: PubChem BioAssay (NCI)
The panel holds about 83,000 compounds, 20% with a hit somewhere; the sample as a whole holds those more often.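 Cells were grown in 96-well plates and exposed to the test compound at a single concentration for 48 hours; results are reported as percent growth, with values below 10 considered active.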 A number with no mark means an inactive call. Calls of active or inactive are those of the source.

Legend:
Experiment in all cases: NCI-60 one-dose screen, 48 h (100 = growth as untreated, 0 = no growth, -100 = all killed)
Conditions in all cases: 10 µM unless noted
DU-145 prostate = system: DU-145 prostate
K-562 leukemia = system: K-562 leukemia
MALME-3M melanoma = system: MALME-3M melanoma
MDA-MB-231 breast = system: MDA-MB-231 breast
RXF 393 renal = system: RXF 393 renal
SF-268 CNS = system: SF-268 CNS
SF-295 CNS = system: SF-295 CNS
SF-539 CNS = system: SF-539 CNS
UACC-257 melanoma = system: UACC-257 melanoma
M14 melanoma = system: M14 melanoma

SMILES	growth (DU-145 prostate)	growth (K-562 leukemia)	growth (MALME-3M melanoma)	growth (MDA-MB-231 breast)	growth (RXF 393 renal)	growth (SF-268 CNS)	growth (SF-295 CNS)	growth (SF-539 CNS)	growth (UACC-257 melanoma)	growth (M14 melanoma)
CCOC(=O)c1c[nH][nH]c1=O	117%	116%	129%	108%	110%	110%	112%	94.9%	59.1%	96.5%
COC(CCCl)c1ccc(Cl)cc1 (stereo not drawn)	111%	89%	98.9%	119%	113%	110%	112%	101%	78%	101%
C/C(=N\O)c1ccccn1	106%	106%	108%	101%	108%	96.8%	102%	103%	86.3%	105%
Cc1cc(CO)c(O)c(CO)c1	115%	87.3%	104%	108%	112%	105%	109%	110%	95.8%	97.6%
N#Cc1ccc(OC(=O)Nc2c(Cl)cc(Cl)cc2Cl)cc1	111%	101%	95%	101%	125%	112%	108%	91.7%	97.7%	112%
Nc1ncnc(Nc2ccc(C(F)(F)F)cc2)n1	107%	98.9%	105%	102%	113%	101%	101%	107%	95.5%	103%
CC(=O)N(CCCCCCN(C(C)=O)C(C)=O)C(C)=O	106% [100 µM]	102% [100 µM]	107% [100 µM]	98% [100 µM]	112% [100 µM]	104% [100 µM]	110% [100 µM]	98.3% [100 µM]	95.1% [100 µM]	105% [100 µM]
Cc1ccc2nc(-c3ccc(N=Cc4ccccc4O)cc3)sc2c1	96.8%	84.8%	90.3%	62.2%	83.4%	97.7%	109%	89.3%	78.8%	78.4%
OCc1cccnc1	111%	117%	121%	103%	112%	97.7%	99%	95.3%	91.2%	98.2%
COC1OC(CO)C(OC)C(O)C1O (stereo not drawn)	105%	102%	111%	111%	99.4%	95.7%	96.7%	99%	106%	103%
CC1CCC(C(C)(C)[N+](C)(C)C)CC1 (stereo not drawn)	102%	116%	96.1%	103%	111%	95.8%	101%	96%	99.6%	98.1%
COc1ccc(/C=N/NC(=O)COCC(=O)N/N=C/c2ccc(OC)cc2)cc1	113%	102%	115%	98.4%	104%	110%	97.1%	100%	96.6%	115%
O=c1n(CC2CO2)c(=O)n(CC2CO2)n1CC1CO1 (stereo not drawn)	38.4%	57.4%	107%	110%	80.2%	53.5%	-10.3% (active)	18.8%	86.6%	48.1%
O=C(O)c1cccc(-n2ncc(Cl)c(Cl)c2=O)c1	114%	109%	106%	103%	118%	108%	102%	101%	89.2%	101%
CCNc1ccc2ccccc2c1N=Nc1ccc(N=Nc2ccccc2)cc1	121%	125%	128%	93.4%	118%	117%	107%	104%	123%	104%
CC(=O)NC(CCc1ccc(Cl)c(Cl)c1)c1cccc(O)c(=O)c1 (stereo not drawn)	16.6%	11.2%	-17.9% (active)	28.3%	18.6%	8.61% (active)	-22.2% (active)	2.57% (active)	-11% (active)	-44.2% (active)
CCOC(=O)c1ccc(NC(=O)Nc2nccs2)cc1	-26.3% (active)	-3.89% (active)	39.4%	8.88% (active)	-21.2% (active)	0.081% (active)	9.16% (active)	-50.1% (active)	45.5%	4.57% (active)
O=C1C=C[C@H](O)[C@@]2(CO)O[C@@H]12	95.6%	4.07% (active)	77.7%	105%	23.1%	100%	109%	70.1%	108%	85.9%
CC(C)OCC(CCl)OC(=O)Nc1ccccc1 (stereo not drawn)	106%	103%	92.7%	94.8%	113%	101%	108%	98.1%	102%	107%
Nc1ccccc1SC1CC(=O)N(c2ccc(Cl)c(Cl)c2)C1=O (stereo not drawn)	113%	122%	177%	94.4%	130%	97.6%	127%	83.1%	-6.15% (active)	94.8%
Cc1onc(-c2ccccc2Cl)c1C(=O)Cl	121%	101%	109%	101%	115%	117%	91.7%	113%	103%	108%
N#Cc1ccc2nc[nH]c2c1	101%	106%	102%	120%	109%	104%	107%	113%	97.9%	107%
Cc1cc(Cc2ccccc2)c(O)c(Cc2ccccc2)c1	103%	82.6%	103%	91.6%	88.2%	93.4%	101%	101%	93.4%	91.5%
CCCNS(=O)(=O)c1ccc(Cl)cc1	109%	104%	105%	102%	114%	106%	87.8%	98.1%	101%	101%
COc1cc(C(=O)N2CCN(c3ccccc3)CC2)c2ccccc2n1	1.57% (active)	16.5%	54.6%	5.71% (active)	-39.8% (active)	42.9%	7.61% (active)	-4.8% (active)	51.1%	0.444% (active)
O=Cc1ccc(O)c(O)c1	94.9%	103%	108%	99.7%	88.3%	74.1%	103%	81.9%	93.7%	94.5%
COc1cc(N)c2ncccc2c1Cl	119%	102%	113%	96.2%	96.5%	106%	101%	87.3%	109%	103%
COc1cccc(C(=O)O)c1OC	111%	107%	103%	99.2%	115%	105%	87.5%	96.4%	97.6%	103%
COC(=O)c1ccccc1C(=O)c1c(C)cc(C)cc1C	104%	96.7%	99.1%	97.4%	111%	102%	102%	–	99.6%	108%
Cn1c(=O)c2[nH]c(CC(=O)O)nc2n(C)c1=O	108%	105%	99.4%	100%	104%	101%	101%	–	96.9%	104%
